Bioassay records: PubChem BioAssay, several laboratories
The list is not random: actives were taken first. Their share in the collection is about 1.6%.
eIF4H FP inh – human eIF4H binding inhibitors, primary screen, translation initiation inhibitor project, biochemical, uHTS, fluorescence polarization; AID 2012, 2009; inhibition, % at 35 µM; eIF4H fluorescence polarization binding assay; Eukaryotic translation initiation factor 4H (Homo sapiens), Q15056; 290,000 tested, 0.94% active;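 further: calls also rest on retests at 20 µM and on dose response follow-up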
eIF4E 4G PPI – eIF4E–eIF4G protein interaction inhibitors, primary screen, biochemical, uHTS, TR-FRET, eIF4GI fragment; Eukaryotic translation initiation factor 4E (Mus musculus) + Eukaryotic translation …; TR-FRET eIF4E-eIF4GI(517-606) binding, 2 h; inhibition, % at 21.7 µM; 220,000 tested, 0.37% active;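 active means inhibition above about 30%, limit read from the data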;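 further: 0% = full FRET control wells and 100% = background wells lacking eIF4GI fragment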
PABP1 MLLE inh – inhibitors of PABP1 MLLE–PAM2 peptide binding, primary screen, biochemical, fluorescence polarization, FITC-PAM2, GST-MLLE | Polyadenylate-binding protein 1 (Homo sapiens), P11940 | inhibition, % at 20 µM | 360,000 tested, 0.36% active; in the data active means inhibition above about 35%, passing the limit was not always enough;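 further: plate controls were DMSO wells with GST-MLLE for no effect and wells lacking GST-MLLE protein for full effect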
Target sequence (P11940 whole entry, looked up): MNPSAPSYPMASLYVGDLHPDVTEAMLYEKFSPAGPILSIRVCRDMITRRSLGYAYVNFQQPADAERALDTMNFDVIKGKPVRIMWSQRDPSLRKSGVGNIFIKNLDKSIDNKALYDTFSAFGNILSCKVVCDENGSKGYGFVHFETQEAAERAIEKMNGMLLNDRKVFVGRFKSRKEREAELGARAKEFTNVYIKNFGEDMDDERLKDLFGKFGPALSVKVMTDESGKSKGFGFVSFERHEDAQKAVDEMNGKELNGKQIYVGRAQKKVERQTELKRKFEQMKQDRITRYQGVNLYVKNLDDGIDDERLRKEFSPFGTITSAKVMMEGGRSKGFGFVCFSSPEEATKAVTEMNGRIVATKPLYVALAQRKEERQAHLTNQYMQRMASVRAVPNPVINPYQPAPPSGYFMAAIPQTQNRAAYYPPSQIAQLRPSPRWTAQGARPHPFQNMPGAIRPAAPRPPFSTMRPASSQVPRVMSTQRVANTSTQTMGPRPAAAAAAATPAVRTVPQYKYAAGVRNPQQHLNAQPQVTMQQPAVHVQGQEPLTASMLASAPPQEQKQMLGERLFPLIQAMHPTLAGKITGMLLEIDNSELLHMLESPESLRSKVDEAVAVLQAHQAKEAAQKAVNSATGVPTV
PERK inhibitor – block of dimerizer-induced PERK translation repression, primary screen, PERK inhibitor project, CHO PERK-DD cells, SEAP luminescence, HTS | Eukaryotic translation initiation factor 2-alpha kinase 3 (Homo sapiens), Q9NZJ5 | 220,000 tested, 0.17% active | inhibition, % at 5.6 µM | CHO PERK-DD fusion, SEAP luminescence translation reporter;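 active means inhibition above the mean inhibition of all tested compounds plus 3 SD, set separately per screening campaign, cut at about 2.9% in these data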;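 further: PERK kinase domain activated by AP20187 dimerizer at 100 nM; 0% = DMSO with dimerizer and 100% = rapamycin at 8.4 µM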
PABP FP inh – PABP poly(A) RNA binding inhibitors, primary screen, biochemical, fluorescence polarization, uHTS | 290,000 tested, 1% active | calls only at 35 µM | Polyadenylate-binding protein 1 (Homo sapiens), P11940;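 further: calls also rest on retests at 20 µM and on dose response follow-up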
* = called active by the depositor; i = inactive; ? = inconclusive; . = not tested or not shown; + = active, no number; ! = a repeat was not active. Unless noted, how the calls were made is not given here.

SMILES	eIF4H FP inh	eIF4E 4G PPI	PABP1 MLLE inh	PERK inhibitor	PABP FP inh
CSc1ccc(CN2CCN(C(C)C)C(CCO)C2)cc1 (centres undefined)	8	2	5	0	i
NS(=O)(=O)c1cc(C(=O)N=Nc2c(O)[nH]c3ccccc23)ccc1Cl	55	-8	-2	0	i
Nc1nnc2cc(F)ccc2n1	.	.	0	.	.
COc1cc2c(cc1OC)C(C)N(C(=O)c1cc(Cl)nc(Cl)c1)CC2 (centres undefined)	2	.	7	.	i
Nc1nc(-c2ccc(Cl)cc2)nn1C(=O)c1cccs1	?	-4	2	0	+
O=C(CSc1ncnc2ccccc12)NCc1ccco1	12	-3	44*	1	i
CC1(C)CC(=O)C=C(NCCO)C1	-6	4	12	3.1*	i
O=C(NCc1ccccc1)c1cc(C2CCCN(C(=O)c3ccc4c(c3)CCO4)C2)on1 (centres undefined)	.	.	-3	.	.
COc1ccc(NS(=O)(=O)c2ccc(NC(=S)NC(=O)c3cccc(F)c3)cc2)nn1	-2	-5	38*	0	i
Cc1cc(C)c(S(=O)(=O)Nc2ccccc2C(=O)N2CCCC2)c(C)c1	-1	.	13	.	i
CCN(C(=O)C(C)OC(=O)c1nn(-c2ccccc2C(F)(F)F)cc1O)c1ccccc1 (centres undefined)	.	.	2	.	.
COc1ccc(OC)c2c1C(=O)C(Cl)=C(Cl)C2=O	-10	7	58*	-1	i
S=c1[nH]nc(-c2ccccc2Cl)n1/N=C/C=C/c1ccco1	92*	2	-12	0	+
O=C(Nc1cc2c(oc1=O)CCCC2=O)c1ccc(Cl)cc1	74*	24	0	1	+
O=C(CSC1=NCCS1)Nc1nc2ccccc2s1	-10	-2	42*	0	i
CCOc1ccccc1N(C(=O)c1snc(C(N)=O)c1N)C(C(=O)NC1CCCC1)c1cccs1 (centres undefined)	-5	.	59*	.	i
O=C(O)c1ccc(-n2cccc2/C=C2/SC(=O)N(CC(=O)N3CCCC3)C2=O)cc1	84*	.	6	.	+
Cc1nn(C)cc1S(=O)(=O)N1CCN(Cc2ccccc2Cl)CC1	-3	2	-18	0	i
O=c1cc[nH]c2c1ccc1c(=O)cc[nH]c12	86*	.	4	.	i
CCOC(=O)c1nc(C)n(-c2cc(OC)c(Cl)cc2Cl)n1	6	1	11	0	i
COc1ccc(CN2C(=O)Cc3c2nc(N)c2c(N)nc(N4CCCCC4)c(C#N)c32)cc1	?	-1	.	0	i
O=C(CSc1ncnc2ccccc12)c1ccco1	44	-2	30	0	i
COc1ccc(OC)c2c1cc(C(=O)N[C@@H](C)C(=O)N[C@@H](C(=O)O)c1ccccc1)n2C	4	.	2	.	i
CCN1CCN(c2ccc(S(=O)(=O)N3CCCCC3)cc2NC(=O)CCNC(C)=O)CC1	.	.	0	.	.
CC(=O)c1c(COC(=O)c2ccc(C)cc2)nc2ccccc2[n+]1[O-]	3	1	-10	0	i
SMILES	eIF4H FP inh	eIF4E 4G PPI	PABP1 MLLE inh	PERK inhibitor	PABP FP inh
COc1cc(/C=N\NC(=O)c2ccc(-c3ccccc3)cc2)ccc1OCC(N)=O	10	.	-1	.	i
Clc1ccc(-c2nc3ccc(Cl)cn3c2Cc2ccsc2)cc1	.	.	-3	.	.
CCOC(=O)CCCCC(=O)c1[nH]c(=O)[nH]c1CSc1nc(-c2ccccc2)c(C#N)c(=O)[nH]1	0	1	40*	0	i
Cc1cccc(OCC2CCCN(Cc3nc(C4CC4)no3)C2)c1 (centres undefined)	-6	0	18	1	i
COc1cccc(C2C(C#N)=C(N)OC(C(C)(C)C)=C2C#N)c1 (centres undefined)	-1	1	-1	0	i
O=C(COc1ccc(Br)cc1Cl)c1ccc[nH]1	14	4	-14	0	i
CC(=O)c1coc2c1cc(O)c1ccccc12	6	-16	1	1	i
COc1c2c(c3c(c1OC)c(=O)c1ccccc1n3C)OCO2	.	.	55*	.	.
CN(C[C@H](Cc1ccccc1)N(CCN(CCc1ccccc1)N=O)N=O)N=O	-8	2	-9	1	+
CC(C(=O)Nc1nncs1)N1C(=O)C2C3C=CC(C3)C2C1=O (centres undefined)	?	4	3	2	+
CC(OC(=O)c1ccc(NC(=O)CC#N)cc1)C(=O)Nc1ccc(Oc2ccccc2)cc1 (centres undefined)	54*	.	-27	.	i
COC(=O)c1cc2cc(Cl)ccc2nc1SC	-14	-5	-2	1	i
CC(C)(C)c1csc(NC(=O)CS(=O)(=O)c2ccccc2)n1	-8	.	7	.	i
O=C(CSc1ccsc1[N+](=O)[O-])NCCc1ccc(Cl)cc1	-12	-2	8	0	i
O=C1c2ccccc2C(=O)N1CCCN1C(=O)c2ccccc2C1=O	.	.	4	.	.
CN1CCC(N(C)S(=O)(=O)c2ccc(NC(=O)COc3ccc(F)cc3Cl)cc2)CC1	3	.	-91	.	+
S=c1[nH]nc(COc2ccccc2)n1/N=C/C=C/c1ccco1	81*	-2	-54	2	+
Cn1c(NCC2CCCCC2)nc2cc(-c3ccsc3)sc2c1=O	.	.	-2	.	.
C[C@@H]1CNC(=O)c2c(C(=O)NCC(=O)OC(C)(C)C)ncn21	.	.	3	.	.
Cc1nc2ccc(NS(=O)(=O)c3ccc(F)c(C)c3)cc2[nH]1	-2	.	6	.	i
Cc1cc(=O)c2cc3nc(-c4cccnc4)oc3c(Br)c2o1	97*	10	.	1	+
CN1CCOCCOCCN(C)C(=O)N2CCOCCOCCN(CCOCC2)C1=O	-10	.	-2	3.6*	i
COc1ccc(Cc2c(O)nc(SCC(=O)NC34CC5CC(CC(C5)C3)C4)[nH]c2=O)cc1	-4	-3	41*!	1	i
Nc1ccc2nc(-c3ccccc3)c(-c3ccccc3)nc2c1	70*	.	102	.	i
O=C(COC(=O)C1CCN(C(=O)c2ccc(Cl)cc2)CC1)Nc1ccccc1F	.	.	5	.	.
O=S(=O)(c1ccc2ccccc2c1)N1CCCCCC1	-15	0	-7	1	i
CC(C)(C)NC(=O)Cn1nnc(-c2cccs2)n1	65*	9	12	1	+
